RE007 growth inh: less growth of the S. pombe RE007 Vpr strain; AID 651644; hit rate 0.21% among 360,000; Potency, µM (top dose mostly 92.2 µM), without a hit: at the top dose activity change, negative = less growth, actives largely listed as inhibitors; S. pombe RE007 Vpr strain, BacTiter-Glo ATP luminescence, 24 h; active means well fitted falling curve with a large enough effect; inconclusive means small, poorly fitted or top-dose-only effect; inactive means no such curve, though single readings can be large or run the other way; further: on the % scale 0 is the no-effect control and ±100 the full control effect; nearly all actives have a fitted effect of over 50% in size
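Fission yeast RE007 carrying one integrated HIV-1 vpr copy, seeded at OD 0.01 in PMG+AL medium with 23 nL pinned compound. Grown 24 h at 30 degrees; viability read by BacTiter-Glo luminescence after 5 min.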
Pf growth 48h: P. falciparum growth inhibition at 48 hours (one generation); P. falciparum luciferase growth in erythrocytes, 48 h; Potency, µM (series often up to 28.7 µM), for inactives: top-dose activity change, negative = inhibition, most hits filed as inhibitors; hit rate 5.9% among 310,000; AID 504832; further: on the % scale 0 is the no-effect control and ±100 the full control effect
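Cell-based growth assay: transgenic P. falciparum expressing firefly luciferase, cultured in red cells within RPMI 1640 containing 0.5% w/v Albumax, 24 mM bicarbonate and gentamycin. A drop in luciferase activity indicates inhibition.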
SARS PLpro yeast: blocks SARS-CoV papain-like protease in a yeast assay | S. cerevisiae expressing SARS-CoV PLpro, growth rescue | Potency, µM (highest dose often 32.9 µM), inactives show top-dose activity, positive = growth rescue, most hits filed as activators | hit rate 0.19% among 330,000; calls by dose curve; further: 0% is about no effect; nearly all actives have a fitted effect of over 55% in size
Pf growth 96h: P. falciparum growth inhibition at 96 hours; P. falciparum luciferase reporter growth, 96 h; Potency, µM (titrated, usually from 28.7 µM), for the others: top-dose activity change, negative = inhibition, most hits filed as inhibitors; AID 504834; hit rate 6.9% among 320,000; further: on the % scale 0 is the no-effect control and ±100 the full control effect
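Parasite growth measured via integrated firefly luciferase reporter in P. falciparum. Infected erythrocytes at 2% hematocrit, 0.05% parasitemia final were treated 96 hours at 37 C under 5% CO2, and luminescence was read.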
NS1 function inh: blocks influenza NS1 protein function; Potency, µM (top dose mostly 46.1 µM), for inactives: top-dose activity, positive = more growth; hit rate 0.4% among 270,000; calls by dose curve; further: actives are rising curves; nearly all actives have a fitted effect of over 50% in size
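OD600 was taken as the measure of yeast growth restored by compound in an NS1-expressing S. cerevisiae strain. Cells had been washed out of glucose medium and diluted 1:100 into galactose -URA medium, pH 6.0.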
Starred values were filed as active, the others as inactive; ? = inconclusive; . = no result given; [ ] = another dose, or the depositor's remark. An excerpt weighted towards active compounds, which were near 9.5% of everything screened. Unless noted, the call rests on the fitted dose curve; in most records, active means well fitted inhibition curve with a large enough effect; inconclusive means small, poorly fitted or top-dose-only effect, or another doubt; inactive means no such curve, though single readings can be large or run the other way. Potency means the concentration at half of the fitted maximal effect.

SMILES | RE007 growth inh | Pf growth 48h | SARS PLpro yeast | Pf growth 96h | NS1 function inh
O=C(NN=C1CCCC1)c1ccccc1OCc1ccc(Cl)cc1 | 9.1% | 8.7% | -0.7% | ? | 10.3%
N=c1c(S(=O)(=O)c2ccccc2)cc2c(=O)n3ccccc3nc2n1C1CCCCC1 | 3.1% | . | . | . | .
O=C(CCc1ccc(S(=O)(=O)NCc2ccccc2)cc1)N1CCN(Cc2ccc3c(c2)OCO3)CC1 | 8.0% | ? | 0.3% | ? | -19.4%
Cc1ccc(S(=O)(=O)N2CCC(C(=O)NCc3ccccc3CN3CCCC3)CC2)cc1 | 0.4% | . | -0.4% | . | .
Cc1onc(-c2c(Cl)cccc2Cl)c1C(=O)N1CCN(c2ccccc2F)CC1 | -23.8% | 13.1µM* | 20.0% | ? | -13.9%
CCC(=O)Nc1c2c(nc3c1CCC3)CCCC2 | -7.5% | 6.5% | -3.6% | 2.08µM* | -3.8%
CCCn1c2c(c(=N)c3c1CCC3)CCCC2 | ? | 0.37µM* | -16.3% | 0.117µM* | -4.6%
C[C@@H]1O[C@H](CCc2cccc(Cl)c2)CC2=C1C(=O)OC(C)(C)O2 | -8.8% | . | . | . | .
CN(C)P(=O)(Nc1cccc2ccccc12)Nc1cccc2ccccc12 | 23.2% | 4.65µM* | -1.0% | ? | .
O=C(O)C[C@H](Cc1ccccc1)C(=O)O | . | . | . | . | -2.8%
O=C(COCc1cc(-c2ccc3c(c2)OCO3)on1)N1CCN(c2ccccc2)CC1 | -20.2% | -12.1% | -2.4% | 10.4µM* | -17.3%
CS(=O)(=O)N(CC(=O)NCCSCc1ccccc1)c1ccccc1F | -9.9% | -3.0% | 13.0% | ? | 9.2%
CCN(CC(=O)NCc1cccs1)C(=O)/C=C/c1cccc(Cl)c1Cl | 7.5% | 1.8% | -1.4% | 22.3% | .
Cc1cc(F)ccc1S(=O)(=O)NCC1CC2CCC1C2 (stereo not drawn) | -1.7% | ? | -3.8% | -16.8% | -9.8%
Cc1ccc(OCC(=O)N(Cc2ccco2)c2c(N)n(Cc3ccccc3)c(=O)[nH]c2=O)cc1C | -2.5% | -0.4% | -6.1% | -13.1% | .
O=C(Nc1ccc(CN2CCOCC2)cc1)c1ccc(-c2cc(Cl)ccc2Cl)o1 | 1.2% | 1.85µM* | -4.5% | ? | -3.1%
O=C(N/N=C/C(Cl)=C/c1ccccc1)c1ccco1 | -10.7% | 5.22µM* | -3.2% | ? | -46.0%
CSC1=C(C#N)C(c2ccc(C)s2)CC(=O)N1 (stereo not drawn) | -0.8% | 12.2% | -3.4% | 2.33µM* | 0.5%
Cc1ccc(C(=O)OC(C(=O)O)C(OC(=O)c2ccc(C)cc2)C(=O)O)cc1 (stereo not drawn) | -0.5% | ? | -8.7% | -13.7% | .
CCN(c1ccc(NC(=O)COC(=O)C(C)N=C2NS(=O)(=O)c3ccccc32)cc1)C(C)C (stereo not drawn) | -25.0% | 30.6% | -3.2% | 5.5% | .
Cn1c(CSCc2ccccc2Cl)nnc1SCC(=O)Nc1nccs1 | 18.4% | ? | -8.0% | 11.7µM* | -4.4%
O=C(N=Nc1c(O)n(Cc2ccccc2)c2ccccc12)c1ccc(O)cc1 | . | ? | -21.5% | 11.7µM* | 24.6%
O=CNc1ccc2c(c1)Cc1cccc(NC=O)c1-2 | -12.1% | . | . | . | .
O=C(CSc1nnc(Cc2cc(=O)[nH]c(=O)[nH]2)n1-c1ccc(F)cc1)NC1CCCC1 | -9.7% | . | -7.7% | 5.86µM* | 7.9%
Cc1ccc(-c2cc(C(=O)NCCCN3CCCC3)c3ccccc3n2)cc1C | -4.8% | 5.22µM* | 0.3% | ? | 5.3%
SMILES | RE007 growth inh | Pf growth 48h | SARS PLpro yeast | Pf growth 96h | NS1 function inh
CC(=O)Oc1ccccc1N(C(C)=O)S(=O)(=O)c1ccc2ccccc2c1 | 1.8% | -12.9% | -0.9% | 2.33µM* | -3.9%
O=C(CN1CCN(c2ncccn2)CC1)N(Cc1ccccc1)c1ccc(F)cc1 | -11.0% | -18.6% | 5.5% | 11.7µM* | -38.1%
Cc1ccc(CNC(=O)c2cc3c(=O)n4cccc(C)c4nc3n(CC3CCCO3)c2=N)cc1 (stereo not drawn) | . | ? | 8.6% | 8.28µM* | 17.4%
COc1ccc(C(C(=O)NC(C)(C)C)N(CCO)C(=O)CCC(=O)Nc2cc(C)on2)cc1 (stereo not drawn) | 7.5% | -12.0% | 0.5% | 0.0% | 8.2%
Cc1noc(C)c1S(=O)(=O)N1CCC(C(=O)N2CCN(Cc3ccc4c(c3)OCO4)CC2)CC1 | 8.4% | ? | 1.8% | 5.86µM* | -5.4%
C=CCn1c(=O)c2ccccc2n2c(SC(C)C(N)=O)nnc12 (stereo not drawn) | 5.7% | 30.4% | -2.1% | 16.0% | 5.5%
O=C(CNc1ccc(Br)cc1)Nc1cccc(S(=O)(=O)N2CCCC2)c1 | 2.7% | -85.0% | -0.3% | -51.3% | .
Cc1noc(C)c1CSCC(=O)Nc1nc2ccc(F)cc2s1 | 1.7% | ? | -2.8% | -23.2% | .
CCc1ccc(/C=C/c2c[nH]c3ccccc23)[n+](CC)c1 | ? | 0.208µM* | 3.2% | 0.0738µM* | -6.0%
COc1cccc2c1cc1c(=O)n(CC(=O)NCc3ccccn3)nc(C)n12 | 7.9% | 20.5% | -0.4% | 80.3% | 26.0%
CCc1ccc(C2CC(c3ccccc3C)n3nc(N)nc3N2)cc1 (stereo not drawn) | 0.5% | 12.6% | -12.1% | 14.7µM* | -3.1%
NC(=S)N/N=C/c1ccc2cccc(OCc3ccccc3)c2n1 | 1.0% | 14.7µM* | 11.5% | ? | 9.6%
CC(C)S(=O)(=O)c1csc(NC(=O)Nc2ccc(Cl)cc2)c1 | 97.2% | ? | 1.0% | 10.4µM* | -1.7%
O=c1[nH]c(=O)n(C(c2ccccc2)(c2ccccc2)c2ccccc2)cc1N(CCO)CCO | 1.1% | . | . | . | .
COc1ccc(CN(C(=O)c2snc(C(N)=O)c2N)C(CC(C)C)C(=O)NC2CCCCC2)cc1 (stereo not drawn) | 12.8% | 11.7µM* | -3.6% | ? | 20.8%
COC(=O)c1sc2nc(SCc3cccc(Cl)c3)n(N)c(=O)c2c1C | 5.6% | 0.4% | ? | 9.28µM* | 9.7%
O=C(O)c1cc(C(=O)O)nc(C(=O)O)c1 | . | . | . | . | 5.2%
CCOC(=O)C1CCCN(C(=O)c2cc(S(=O)(=O)N3CCCCC3)ccc2C)C1 (stereo not drawn) | -5.9% | 8.28µM* | -0.7% | ? | -9.0%
CC(=C/c1ccccc1)/C=N/n1c(-c2ccncc2)n[nH]c1=S | -4.4% | -15.4% | 0.2% | ? | 1.3%
CN(/N=C/c1ccc(O)cc1O)c1nc(-c2ccccc2)cc(-c2ccccc2)n1 | 2.5% | 9.28µM* | 12.7% | 5.22µM* | 6.8%
COC(=O)c1c(-c2ccccc2)oc2c1C(OCCO)CCC2 (stereo not drawn) | -1.2% | . | . | . | .
COc1ccc(CC(NC(C)=O)C(=O)NC2CCN(S(=O)(=O)c3ccc(NC(C)=O)cc3)CC2)cc1OC (stereo not drawn) | -5.4% | 0.0% | 0.0% | 13.1µM* | 1.4%
COc1cccc2sc(N3CCN(C(=O)c4ccco4)CC3)nc12 | 4.8% | 9.28µM* | 7.0% | ? | .
Cc1cccc(C)c1NC(=O)C[N+](C)(C)C | . | . | . | . | -6.2%

Source: PubChem BioAssay (National Center for Advancing Translational Sciences (NCATS))
